Out of some 5,500 compounds screened, about 2,000 (36%) were called active. Another 18% or so got no clear call; they are omitted. Cut-off read from the data, not from the text of the source: active = normalized growth mostly below about 0.91 (no sharp cut-off); inconclusive = no clear call, values can overlap the other calls; inactive = mostly above about 0.92. Some of the results follow.
Experiment: chemical genetic growth profiling, strain panel (AID 1159580);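 note: tested at 20 µM; growth read once vehicle control cultures reached saturation at 30 °C; 1 = growth at the plate median or of vehicle wells; lower values mean less growth of the strain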
Details: growth OD
[1] = S. cerevisiae deletion strains, locus YDL101C, strain DUN1, active compounds read low
[2] = S. cerevisiae deletion strains, locus YHR030C, strain SLT2, active compounds read low
[3] = S. cerevisiae deletion strains, locus YAL013W, strain DEP1, active compounds read low
[4] = S. cerevisiae deletion strains, locus YBR229C, strain ROT2, active compounds read low
[5] = S. cerevisiae deletion strains, locus YDR150W, strain NUM1, active compounds read low
[6] = S. cerevisiae deletion strains, locus YEL061C, strain CIN8, active compounds read low
[7] = S. cerevisiae deletion strains, locus YGR078C, strain PAC10, active compounds read low
[8] = S. cerevisiae deletion strains, locus YHR087W, strain rtc3, active compounds read low
[9] = S. cerevisiae deletion strains, locus YJR043C, strain POL32, active compounds read low
[10] = S. cerevisiae deletion strains, locus YJR075W, strain HOC1, active compounds read low
[11] = S. cerevisiae deletion strains, locus YKL190W, strain CNB1, active compounds read low
[12] = S. cerevisiae deletion strains, locus YLR039C, strain RIC1, active compounds read low
[13] = S. cerevisiae deletion strains, locus YLR058C, strain SHM2 (second series), active compounds read low
[14] = S. cerevisiae deletion strains, locus YLR085C, strain ARP6, active compounds read low
[15] = S. cerevisiae deletion strains, locus YLR262C, strain YPT6, active compounds read low
[16] = S. cerevisiae deletion strains, locus YML094W, strain GIM5, active compounds read low
[17] = S. cerevisiae deletion strains, locus YMR219W, strain ESC1, active compounds read low
[18] = S. cerevisiae deletion strains, locus YMR263W, strain SAP30, active compounds read low
[19] = S. cerevisiae deletion strains, locus YNL153C, strain GIM3, active compounds read low
[20] = S. cerevisiae deletion strains, locus YNL298W, strain CLA4 (second series), active compounds read low
[21] = S. cerevisiae deletion strains, locus YNL322C, strain KRE1, active compounds read low
[22] = S. cerevisiae deletion strains, locus YNR030W, strain Alg12, active compounds read low
[23] = S. cerevisiae deletion strains, locus YPL055C, strain LGE1, active compounds read low
[24] = S. cerevisiae deletion strains, locus YPL241C, strain CIN2, active compounds read low
[25] = S. cerevisiae deletion strains, locus YPR135W, strain CTF4, active compounds read low
[26] = S. cerevisiae deletion strains, locus YCL061C, strain MRC1, active compounds read low

Measured: normalized growth

FC(F)(F)c1ccc(NC(=S)Nc2ccc(C(F)(F)F)cc2Cl)c(Cl)c1
inactive: S. cerevisiae deletion strains, locus YAR019C, strain CDC15, active compounds read low 0.964 | S. cerevisiae deletion strains, locus YBL105C, strain PKC1, active compounds read low 0.969 | S. cerevisiae deletion strains, locus YBR135W, strain CKS1, active compounds read low 0.955 | S. cerevisiae deletion strains, locus YBR136W, strain MEC1, active compounds read low 0.969 | S. cerevisiae deletion strains, locus YBR160W, strain CDC28, active compounds read low 0.948 | S. cerevisiae deletion strains, locus YDL017W, strain CDC7, active compounds read low 0.965 | S. cerevisiae deletion strains, locus YDL028C, strain MPS1, active compounds read low 0.952 | [1] 0.993 | S. cerevisiae deletion strains, locus YDL108W, strain KIN28, active compounds read low 0.946 | S. cerevisiae deletion strains, locus YDL132W, strain cdc53, active compounds read low 0.949 | S. cerevisiae deletion strains, locus YDL214C, strain PRR2, active compounds read low 0.921 | S. cerevisiae deletion strains, locus YDR052C, strain DBF4, active compounds read low 0.979 | S. cerevisiae deletion strains, locus YDR054C, strain cdc34, active compounds read low 0.976 | S. cerevisiae deletion strains, locus YDR226W, strain ADK1, active compounds read low 0.936 | S. cerevisiae deletion strains, locus YDR477W, strain SNF1, active compounds read low 0.938 | S. cerevisiae deletion strains, locus YER123W, strain YCK3, active compounds read low 0.902 | S. cerevisiae deletion strains, locus YER133W, strain GLC7, active compounds read low 0.933 | S. cerevisiae deletion strains, locus YFL009W, strain cdc4, active compounds read low 0.921 | S. cerevisiae deletion strains, locus YFL029C, strain CAK1, active compounds read low 0.968 | S. cerevisiae deletion strains, locus YFR003C, strain YPI1, active compounds read low 0.955 | S. cerevisiae deletion strains, locus YFR019W, strain FAB1, active compounds read low 0.932 | S. cerevisiae deletion strains, locus YFR028C, strain CDC14, active compounds read low 0.953 | S. cerevisiae deletion strains, locus YGR040W, strain KSS1, active compounds read low 0.929 | S. cerevisiae deletion strains, locus YGR052W, strain FMP48, active compounds read low 0.937 | S. cerevisiae deletion strains, locus YGR092W, strain DBF2, active compounds read low 0.911 | S. cerevisiae deletion strains, locus YHR079C, strain IRE1, active compounds read low 0.948 | S. cerevisiae deletion strains, locus YHR082C, strain KSP1, active compounds read low 0.926 | S. cerevisiae deletion strains, locus YHR205W, strain SCH9, active compounds read low 0.919 | S. cerevisiae deletion strains, locus YIL147C, strain SLN1, active compounds read low 0.962 | S. cerevisiae deletion strains, locus YJL095W, strain BCK1, active compounds read low 0.919 | S. cerevisiae deletion strains, locus YJL128C, strain PBS2, active compounds read low 0.956 | S. cerevisiae deletion strains, locus YJL157C, strain FAR1, active compounds read low 0.928 | S. cerevisiae deletion strains, locus YJR016C, strain ILV3, active compounds read low 0.966 | S. cerevisiae deletion strains, locus YJR066W, strain TOR1 (second series), active compounds read low 0.95 | S. cerevisiae deletion strains, locus YJR066W, strain TOR1, active compounds read low 0.886 | S. cerevisiae deletion strains, locus YKL048C, strain ELM1, active compounds read low 0.946 | S. cerevisiae deletion strains, locus YKL067W, strain YNK1, active compounds read low 0.907 | S. cerevisiae deletion strains, locus YKL101W, strain HSL1, active compounds read low 0.898 | S. cerevisiae deletion strains, locus YKL193C, strain SDS22, active compounds read low 0.954 | S. cerevisiae deletion strains, locus YKL203C, strain TOR2, active compounds read low 1.03 | S. cerevisiae deletion strains, locus YLR133W, strain CKI1, active compounds read low 0.923 | S. cerevisiae deletion strains, locus YLR403W, strain SFP1, active compounds read low 0.949 | S. cerevisiae deletion strains, locus YML070W, strain DAK1, active compounds read low 0.902 | S. cerevisiae deletion strains, locus YMR001C, strain CDC5, active compounds read low 0.961 | S. cerevisiae deletion strains, locus YMR205C, strain PFK2 (second series), active compounds read low 0.929 | S. cerevisiae deletion strains, locus YMR277W, strain FCP1, active compounds read low 0.944 | S. cerevisiae deletion strains, locus YNL006W, strain LST8, active compounds read low 0.961 | S. cerevisiae deletion strains, locus YNL020C, strain ARK1, active compounds read low 0.887 | S. cerevisiae deletion strains, locus YNL161W, strain CBK1, active compounds read low 0.967 | S. cerevisiae deletion strains, locus YNL183C, strain NPR1, active compounds read low 0.929 | S. cerevisiae deletion strains, locus YNL207W, strain RIO2, active compounds read low 0.948 | S. cerevisiae deletion strains, locus YNL222W, strain SSU72, active compounds read low 0.95 | S. cerevisiae deletion strains, locus YNL307C, strain MCK1 (second series), active compounds read low 0.888 | S. cerevisiae deletion strains, locus YOL078W, strain AVO1, active compounds read low 0.955 | S. cerevisiae deletion strains, locus YOL136C, strain PFK27, active compounds read low 0.908 | S. cerevisiae deletion strains, locus YOR061W, strain CKA2, active compounds read low 0.911 | S. cerevisiae deletion strains, locus YOR119C, strain RIO1, active compounds read low 0.954 | S. cerevisiae deletion strains, locus YOR231W, strain MKK1, active compounds read low 0.92 | S. cerevisiae deletion strains, locus YOR329C, strain SCD5, active compounds read low 0.971 | S. cerevisiae deletion strains, locus YPL031C, strain PHO85, active compounds read low 0.945 | S. cerevisiae deletion strains, locus YPL153C, strain RAD53, active compounds read low 0.927 | S. cerevisiae deletion strains, locus YPL204W, strain HRR25, active compounds read low 0.916 | S. cerevisiae deletion strains, locus YPL209C, strain IPL1, active compounds read low 0.972 | S. cerevisiae deletion strains, locus YPL256C, strain CLN2, active compounds read low 0.929 | S. cerevisiae deletion strains, locus YPR025C, strain CCL1, active compounds read low 0.966 | S. cerevisiae deletion strains, locus YPR106W, strain ISR1, active compounds read low 0.956 | S. cerevisiae deletion strains, locus YPR111W, strain DBF20, active compounds read low 0.929 | S. cerevisiae deletion strains, strain NNK1, active compounds read low 0.959 | S. cerevisiae deletion strains, strain TSCII, active compounds read low 0.97
active: [2] 0.83 | S. cerevisiae deletion strains, locus YLR113W, strain HOG1, active compounds read low 0.836

CC(=O)NN(C)c1ccc(C(F)(F)F)cc1[N+](=O)[O-]
inactive: [3] 1.01 | [4] 1.01 | [1] 1 | [5] 0.991 | [6] 1.02 | [7] 1 | [2] 1.11 | [8] 1.01 | S. cerevisiae deletion strains, locus YJL187C, strain SWE1, active compounds read low 1.02 | [9] 1.01 | [10] 1 | [11] 1.01 | [12] 1 | [13] 1.01 | [14] 1.04 | [15] 0.986 | [16] 1.02 | [17] 1.01 | [18] 1.01 | [19] 1.01 | [20] 1.01 | [21] 1.01 | [22] 1.02 | [23] 0.989 | [24] 1.02 | [25] 1.07

NNC(=S)Nc1cc(C(F)(F)F)ccc1Cl
active: [3] 0.926 | [4] 0.87 | [26] 0.828 | [1] 0.875 | S. cerevisiae deletion strains, locus YDL134C, strain PPH21, active compounds read low 0.86 | [6] 0.807 | [7] 0.848 | [2] 0.324 | [9] 0.88 | [11] 0.64 | [12] 0.711 | [14] 0.298 | [15] 0.804 | [16] 0.81 | S. cerevisiae deletion strains, locus YNL128W, strain TEP1, active compounds read low 0.858 | [19] 0.899 | [20] 0.408 | [22] 0.525 | [23] 0.786 | [24] 0.664 | [25] 0.373
inactive: [5] 0.872 | S. cerevisiae deletion strains, locus YGR229C, strain SMI1, active compounds read low 0.997 | [8] 0.938 | [10] 0.92 | [13] 0.977 | [17] 0.978 | [18] 0.914 | [21] 0.993

NNC(=S)Nc1ccc(C(F)(F)F)cc1
active: [3] 0.918 | [4] 0.895 | [26] 0.872 | [6] 0.796 | [7] 0.867 | [2] 0.331 | [8] 0.899 | [11] 0.715 | [14] 0.254 | [16] 0.703 | [19] 0.912 | [20] 0.378 | [22] 0.522 | [23] 0.735 | [24] 0.661 | [25] 0.513 | S. cerevisiae strains, strain wild type, active compounds read low 0.756
inactive: [1] 0.982 | [5] 0.899 | [9] 0.972 | [10] 0.961 | [12] 0.847 | [13] 0.968 | [15] 0.962 | [17] 0.985 | [18] 0.937 | [21] 0.999

— PubChem BioAssay AID1159580 (chemical genetic matrix, 2015)
